Screening data (PubChem BioAssay)
ANO1 block – TMEM16A chloride channel inhibitors, primary screen, cell-based, HTS; AID 588511, 2011; HEK293 TMEM16A/YFP iodide influx fluorescence, ionomycin; 1.2% of 310,000 active; normalized B-score (activity score, 25-100; higher = stronger inhibition) at 10 µM; Anoctamin-1 (Mus musculus), Q8BHY3;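 active = ratio plate-corrected score three or more library SD toward inhibition, starting fluorescence score within five deviations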;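 note: score derived from kinetic fluorescence span divided by baseline fluorescence per well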
CRFR2-BP ag – agonists of CRF-BP/CRF-R2 complex, primary screen, cell-based, HEK293, calcium dye fluorescence, uHTS. calcium dye fluorescence (FLIPR); percent of saturating CRF peptide response. CRF-binding protein / CRF receptor 2 complex (human). 0.46% of 350,000 active. activation, % at 13.2 µM;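 active = activation of at least 50%, plus an integration ratio under a set limit after plate pattern correction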
CRFBP-R2 block – antagonists of CRF-BP/CRF-R2 complex, primary screen, cell-based, HEK293, calcium dye fluorescence, uHTS | CRF-induced calcium fluorescence | inhibition, % at 11.8 µM | 0.59% of 350,000 active;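 active = inhibition of the ligand-induced calcium signal above about 50% at the single tested concentration, limit read from the data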
NR3A LBD binder – binders of NR3A ligand-binding domain, primary screen, biophysical, differential scanning fluorimetry, uHTS; Tm shift relative to glycine control, % at 25 µM; Glutamate receptor ionotropic, NMDA 3A (GRIN3A) ligand-binding domain; 2.5% of 340,000 active; NR3A LBD differential scanning fluorimetry, Tm shift; 0% = protein alone, 100% = glycine-bound protein;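 active = melting temperature shift of at least 10% of the positive control shift, at one fixed dose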
TMEM16A act – TMEM16A chloride channel activators or potentiators, primary screen, cell-based, HTS | Anoctamin-1 (Mus musculus), Q8BHY3 | HEK293 TMEM16A/YFP-H148Q/I152L, iodide quench fluorescence; stronger effect = lower value | B-score at 10 µM | 0.3% of 340,000 active;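 active = fluorescence-ratio B-score plate-corrected deviation score at least 3 library SD below zero, with starting fluorescence score within 5 deviations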;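 note: channel opened by trigger with iodide after compound preincubation; score built on the fluorescence ratio of max minus min over baseline; more negative score means more quench and so TMEM16A activation or potentiation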
MPTP block – mitochondrial permeability transition pore inhibitors, primary screen, biochemical, isolated mouse mitochondria, absorbance; Ca2+ swelling absorbance, 30 min; 1.4% of 360,000 active; AID 602449, 2012; inhibition, % at 10 µM;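 active = inhibition of 50% or more, scaled per plate between neutral and stimulator controls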
Numbers stand for hits. In the library only some 5.1% were active in any assay of this set; here they are far more common.

COc1ccccc1-c1cccc2nccn12 was read as MPTP block inactive.
Screening CCOC(=O)N1CCN(C(=O)CN(c2cccc(C)c2)S(=O)(=O)c2ccc(C)cc2)CC1 returned ANO1 block inactive, CRFR2-BP ag inactive, CRFBP-R2 block inactive, NR3A LBD binder inactive, TMEM16A act inactive and MPTP block inactive.
O=c1c2ccccc2nc(-c2ccc(Cl)c(Cl)c2)n1O was read as ANO1 block inactive, CRFR2-BP ag 55, CRFBP-R2 block inactive, NR3A LBD binder inactive, TMEM16A act inactive and MPTP block inactive.
Cc1cc(C)c2sc(NC(=O)c3ccc([N+](=O)[O-])o3)nc2c1 was read as ANO1 block inactive, CRFR2-BP ag inactive, CRFBP-R2 block inactive, NR3A LBD binder 15, TMEM16A act inactive and MPTP block inactive.
`CCCCCCCCCCCC(=O)NC(Cc1ccc(OC)c([N+](=O)[O-])c1)C(=O)O` (configuration not stated) gave ANO1 block inactive, CRFR2-BP ag inactive, CRFBP-R2 block 55.2, NR3A LBD binder inactive, TMEM16A act inactive and MPTP block inactive.
Screening CC1(c2ccc(OC(F)F)cc2)NC(=O)N(CC(=O)Nc2cccc(F)c2)C1=O (configuration not stated) returned ANO1 block inactive, CRFR2-BP ag 136, CRFBP-R2 block inactive, NR3A LBD binder inactive, TMEM16A act inactive and MPTP block inactive.
Screening CN(CC(=O)Nc1ccc2c(c1)OCCO2)CC(=O)Nc1ccc(F)c(F)c1F returned CRFR2-BP ag inactive, CRFBP-R2 block 68, NR3A LBD binder inactive, TMEM16A act inactive and MPTP block inactive.
`COc1cc(NC(=O)COC(=O)Cc2ccc(-c3ccccc3)cc2)cc(OC)c1` gave ANO1 block inactive, CRFR2-BP ag inactive, CRFBP-R2 block inactive, NR3A LBD binder 36, TMEM16A act inactive and MPTP block inactive.
Screening CS(=O)(=O)c1ccc(S(=O)CC(=O)OCc2ccccc2)c([N+](=O)[O-])c1 (configuration not stated) returned CRFR2-BP ag inactive, CRFBP-R2 block 53, NR3A LBD binder inactive, TMEM16A act inactive and MPTP block inactive.
Screening Cc1cc(OCC(=O)OC(C)C(=O)NC2CC2)c(C(C)C)cc1Cl (configuration not stated) returned CRFR2-BP ag inactive, CRFBP-R2 block inactive and MPTP block inactive.
CCCCc1nc2ccccc2c(NC(=O)CN(CC)CC)c1CCC was read as ANO1 block inactive, CRFR2-BP ag inactive, CRFBP-R2 block 98, NR3A LBD binder inactive, TMEM16A act inactive and MPTP block inactive.
`COc1ccc(-c2cc(C(=O)N/N=C/c3cccnc3)c3cc(C)cc(C)c3n2)cc1` gave ANO1 block inactive, CRFR2-BP ag inactive, CRFBP-R2 block inactive, NR3A LBD binder inactive, TMEM16A act inactive and MPTP block inactive.
For C=CC[C@H](CC(=O)N(CCO)Cc1ccccc1)C(=O)NC[C@H](OC(=O)[C@@H](CC=C)CC(=O)OC(C)(C)C)c1ccccc1 the results were CRFR2-BP ag inactive, CRFBP-R2 block inactive, NR3A LBD binder inactive, TMEM16A act inactive and MPTP block inactive.
`Cc1ccc(C(=O)OCC(=O)NCc2ccco2)cc1` gave ANO1 block inactive, CRFR2-BP ag inactive, CRFBP-R2 block inactive, NR3A LBD binder 10, TMEM16A act inactive and MPTP block inactive.
`COc1ccc(NS(=O)(=O)c2ccc(OC)c(NC(=O)CCC3CCCCC3)c2)cc1` gave ANO1 block inactive, CRFR2-BP ag inactive, CRFBP-R2 block inactive, NR3A LBD binder 21.9, TMEM16A act inactive and MPTP block inactive.
`CN(CC(=O)Nc1cc(S(=O)(=O)N2CCCCCC2)ccc1Cl)Cc1ccc2c(c1)OCO2` gave CRFR2-BP ag inactive, CRFBP-R2 block inactive, NR3A LBD binder inactive, TMEM16A act -14 and MPTP block inactive.
`O=C(NCc1cccs1)Nc1cccc(Cl)c1` gave ANO1 block inactive, CRFR2-BP ag inactive, CRFBP-R2 block inactive, NR3A LBD binder inactive, TMEM16A act inactive and MPTP block inactive.
